# In all, about 310,000 compounds went through this assay and about 14,000 (4.5%) showed an effect of 50% or more. Effects have a minus sign here. The full list was thinned out, with strong results kept by preference.
# Target: human ether-à-go-go-related gene (hERG) potassium channel (human, UniProt Q12809)
# Test: primary screen, population patch clamp on CHO cells stably expressing hERG; higher = less effect of the substance
# 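Note: peak tail current of the secondary pulse compared with the same well before compound.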
# human ether-à-go-go-related gene (hERG) potassium channel, sequence (Q12809 whole entry, looked up): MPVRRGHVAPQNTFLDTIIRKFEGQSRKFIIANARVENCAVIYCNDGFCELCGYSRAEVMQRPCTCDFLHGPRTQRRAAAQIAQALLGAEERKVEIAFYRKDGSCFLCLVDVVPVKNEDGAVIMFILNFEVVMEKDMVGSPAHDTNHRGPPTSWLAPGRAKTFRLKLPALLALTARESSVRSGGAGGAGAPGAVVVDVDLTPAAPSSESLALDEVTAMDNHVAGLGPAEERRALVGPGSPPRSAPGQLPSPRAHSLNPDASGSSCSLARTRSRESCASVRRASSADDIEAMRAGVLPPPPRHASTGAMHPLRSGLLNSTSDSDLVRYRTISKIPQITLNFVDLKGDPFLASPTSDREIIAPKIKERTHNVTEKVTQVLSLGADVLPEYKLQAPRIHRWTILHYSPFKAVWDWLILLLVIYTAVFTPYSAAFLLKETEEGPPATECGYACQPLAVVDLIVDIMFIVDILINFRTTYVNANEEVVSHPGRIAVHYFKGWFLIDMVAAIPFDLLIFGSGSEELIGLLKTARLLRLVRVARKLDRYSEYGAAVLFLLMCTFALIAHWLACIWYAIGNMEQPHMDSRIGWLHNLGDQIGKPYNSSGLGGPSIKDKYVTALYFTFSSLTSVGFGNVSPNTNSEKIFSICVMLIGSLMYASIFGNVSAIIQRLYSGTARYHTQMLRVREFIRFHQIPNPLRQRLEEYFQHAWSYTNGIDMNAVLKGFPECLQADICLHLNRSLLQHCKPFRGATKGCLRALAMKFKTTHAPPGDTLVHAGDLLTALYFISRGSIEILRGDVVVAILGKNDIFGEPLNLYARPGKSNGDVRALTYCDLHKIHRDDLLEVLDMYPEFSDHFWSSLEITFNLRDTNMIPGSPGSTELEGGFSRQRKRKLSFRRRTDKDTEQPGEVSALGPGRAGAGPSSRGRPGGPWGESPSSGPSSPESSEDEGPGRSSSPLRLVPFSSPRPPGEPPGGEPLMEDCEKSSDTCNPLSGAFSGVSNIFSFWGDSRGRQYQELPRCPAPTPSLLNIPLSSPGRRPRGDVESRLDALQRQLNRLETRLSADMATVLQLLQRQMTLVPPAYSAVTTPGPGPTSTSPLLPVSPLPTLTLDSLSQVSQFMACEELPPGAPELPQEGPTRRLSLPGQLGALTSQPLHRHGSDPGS
row,Compound,"hERG current change (%, negative = inhibition) at 10uM [%]"
1,CCOC(=O)c1c(C)oc2ccc(OS(C)(=O)=O)cc12,1.04
2,CCc1c(C)nc(SCC(=O)N2CCCCC2)[nH]c1=O,3.18
3,CCOC(=O)N1CCC(=NNc2ccnc3cc(Cl)ccc23)CC1,-32.5
4,CCOC(=O)C1=C(COC(=O)[C@H](C)NS(=O)(=O)c2ccc(NC(C)=O)cc2)NC(=O)NC1C (stereo partly drawn),21.2
5,O=C(CCC1CCCC1)N1CCN(C(=O)COc2ccccc2)CC1,-28.8
6,CCOC(=O)c1sc(NC(=O)CSc2nncn2C)nc1C,9.68
7,CCC(c1nnnn1CCOC)N1CCN(C(=O)c2ccco2)CC1.Cl (stereo not drawn),9.17
8,O=C(NCc1ccc2c(c1)OCO2)c1cnc2ccccn2c1=O,-6.29
9,CCNCC(O)c1cccc(O)c1 (stereo not drawn),20.8
10,COC(=O)CSc1cc([N+](=O)[O-])cc2c1c(C1OCCO1)nn2-c1ccccc1,-5.4
11,COc1cccc(/C=C2/Sc3ccc(C(=O)NCCN4CCCC4)cc3NC2=O)c1,-39.1
12,Nc1cc(-c2cccc(Br)c2)nn1Cc1ccccc1,-17.2
13,CCOC(=O)C1(Cc2ccccc2)CCN(Cc2cccc(OC)c2O)CC1,-69.6
14,COc1ccc(S(=O)(=O)NC(CC(=O)N2CCC3(CC2)OCCO3)C(C)C)cc1 (stereo not drawn),10.9
15,Cc1cc(O)c2c(C)c(CC(=O)N3CCN(C(=O)C4COc5ccccc5O4)CC3)c(=O)oc2c1 (stereo not drawn),-28
16,Cc1ccc(C2CC(=O)N(c3ccc(F)cc3)C3=C2C(=O)CCC3)cc1 (stereo not drawn),0.885
17,NC(N)=N/N=C/c1ccc(OS(=O)(=O)c2ccccc2)cc1,-55.6
18,Cc1ccc2oc(=O)c3cc(C(=O)NCCCN4CCN(C)CC4)sc3c2c1,-5.62
19,CCOc1ccc(/C=N/NC(=O)C2CC2)c(OCC)c1,2.21
20,O=C(CSc1ccccc1)N1CCN(c2ccc(F)cc2)CC1,10.8
21,CCOC(=O)CN1C(=O)N[C@@H](c2cccs2)C(C(=O)OC)=C1C,-11

row,Compound,"hERG current change (%, negative = inhibition) at 10uM [%]"
1,COc1ccc(CC(=O)N2CCN=C2SCc2ccc([N+](=O)[O-])cc2)cc1,-52.2
2,CCCC(=O)Nc1ccccc1N1CCN(C(=O)C(C)C)CC1,11.4
3,COc1cc(/C=N/N(C)C2=NS(=O)(=O)c3ccccc32)cc(OC)c1OC,7.82
4,CCOC(=O)CSc1nnc(CNc2ccc(Cl)cc2)n1-c1ccccc1,11.2
5,CC(=O)C[C@@H](O)CC(=O)[C@H]1OC(=O)CC/C=C\Cc2ccccc21,14.4
6,O=C(NCc1ccc(F)cc1)C1CC(=O)N(Cc2ccco2)C1 (stereo not drawn),-17
7,CCOc1ccccc1CNC(=O)c1nn(CC)cc1[N+](=O)[O-],9.07
8,Cc1onc(-c2ccccc2)c1C(=O)N1CCN(S(=O)(=O)c2ccccc2Br)CC1,-1.99
9,CC(=O)c1cc(CN2CCN(Cc3ccc(C)cc3)C(CCO)C2)cs1 (stereo not drawn),-55
10,COc1ccc(C2(c3ccc(OC(C)=O)cc3OC(C)=O)CC(c3ccccc3)NC(=S)N2)cc1 (stereo not drawn),-50.2
11,NC(=O)C1CCCN(CC(=O)Nc2ccccc2C(=O)NC2CC2)C1 (stereo not drawn),-10.7
12,Cc1cccc(C(=O)Nc2ccccc2SCC(=O)Nc2ccc(C)c(Cl)c2)c1,28.5
13,COc1ccc(C)cc1S(=O)(=O)N1CCN(C/C=C/c2ccccc2)CC1,-23.8
14,O=c1c2c(-c3ccccc3)csc2nc2n1CCC2,14.5
15,Cc1nc(-c2nc(-c3c(C(=O)NNC(=O)c4ccc(Cl)cc4)noc3C)cs2)cs1,-35.1
16,Cc1ccc(C(=O)NNC(=O)C(C)Oc2ccc3ccccc3c2)o1 (stereo not drawn),-13.2
17,CCOC(=O)c1cnc2c(C(=O)OC)cccc2c1NCc1ccco1,-70.2
18,O=C(c1ccco1)N1CCCN(Cc2nc(-c3ccc4c(c3)OCO4)no2)CC1,-46.1
19,CCN(CC(=O)NC(=O)NCc1ccccc1)Cc1ccccc1,-20.6
20,CS(=O)(=O)NCCCNc1ccc(C(F)(F)F)cc1[N+](=O)[O-],-35.1
21,Cc1ccc(S(=O)(=O)NCC2CCC(C(=O)NCCCN3CCOCC3)CC2)cc1 (stereo not drawn),10.8
